The source made the active and inactive calls. Unless noted, no rule for the calls is given here.
Legend:
[1] = anti-His antibody binders, primary screen, artefact control for SMM control protein annotation, biochemical, small-molecule microarray, 635 nm fluorescence (AID 1128); conditions: anti-His Alexa647 antibody binding, higher = more signal;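 also: score merges feature fluorescence with signal-to-noise for each printed compound spot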
[2] = tested on: Human papillomavirus type 1a E7 protein (residues 1-88); test: HPV1a E7 small-molecule binders, primary screen, biochemical, small-molecule microarray, residues 1-88, 635 nm (AID 1129); conditions: small-molecule microarray binding, fluorescence 635 nm; higher = more signal
[3] = biological target: Focal adhesion kinase 1 (Homo sapiens) (UniProt Q05397); test: small-molecule microarray binders of FAK, primary screen, biochemical, 635/667 nm fluorescence, BSA, DTT (AID 1130); conditions: PTK2 binding, 635 nm fluorescence, higher = more signal;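 also: composite of spot emission at 667 nm and signal to noise over triplicate slides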
[4] = tested on: Fibrinogen (Alexa647-labelled); test: fibrinogen binders on compound microarrays, profiling panel, artefact control for SMM control-protein annotation, biochemical, small-molecule microarray, 635/667 nm fluorescence (AID 1131); conditions: fibrinogen-A647 binding fluorescence, higher = more signal;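 also: z-score merges 667 nm fluorescence with per-spot signal-to-noise over triplicate slides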
[5] = biological target: Follistatin (Homo sapiens) (UniProt P19883); test: follistatin binders on small-molecule microarrays, primary screen, biochemical, small-molecule microarray, 635/667 nm fluorescence (AID 1132); conditions: FST binding, 635 nm fluorescence, higher = more signal
[6] = biological target: Fibroblast growth factor 2 (Homo sapiens) (UniProt P09038); test: FGF2 binders on small-molecule microarrays, primary screen, biochemical, small-molecule microarray, 635/667 nm fluorescence (AID 1133); conditions: small-molecule microarray binding, FGF2, fluorescence 635/667; higher = more signal
[7] = mitochondrial membrane potential change in A549 cells, profiling panel, cell-based, JC-1 fluorescence, basal, 24 h, 100 nL (AID 1138); conditions: higher = more signal;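 also: A549 lung adenocarcinoma cells under basal conditions with no added stimulus; test concentration not given here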
[8] = tested on: Lefty1; test: Lefty1 binders on small-molecule microarrays, primary screen, biochemical, small-molecule microarray, 635/667 nm fluorescence (AID 1139); conditions: small-molecule microarray binding, fluorescence 635/667; higher = more signal
[9] = tested on: wheat germ agglutinin (Triticum aestivum), Alexa647-labelled; test: wheat germ agglutinin binders on compound microarrays, profiling panel, artefact control for SMM control-protein annotation, biochemical, small-molecule microarray, 635/667 nm fluorescence (AID 1140); conditions: WGA-A647 binding, 635 nm fluorescence, higher = more signal;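 also: score merges 667 nm feature emission with signal to noise over triplicate slides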
[10] = biological target: Luciferin 4-monooxygenase (Photinus pyralis) (UniProt P08659); test: firefly luciferase enzyme inhibitors, primary screen, biochemical, luminescence, purified enzyme, 2006 set (AID 1141); conditions: SteadyGlo luminescence, 30 min, higher = more signal, called active from +8 up or from −8 down;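 also: cell-free assay with purified firefly luciferase at 100 ng per well in PBS; test concentration not given here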
[11] = tested on: Wnt5a (protein binding on small-molecule microarray); test: Wnt5a binders on small-molecule microarray, primary screen, biophysical, 635/667 nm fluorescence (AID 1142); conditions: 635 nm fluorescence, higher = more signal;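 also: fluorescence read at 667 nm with signal to noise per printed feature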
[12] = cell viability in Huh7 cells, primary screen, cytotoxicity control for HCV replication inhibitor project, CellTiter-Glo luminescence, basal, 48 h (AID 1143); conditions: Huh7 HCV replicon, higher = more signal, called active from +8 up or from −8 down;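 also: Huh7 hepatoma cells carrying a hepatitis C replication reporter with no stimulus; test concentration not given here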
[13] = P. aeruginosa biofilm formation inhibitors, primary screen, PAO1 strain, BacTiter-Glo luminescence, LB-PBS (AID 1144); conditions: 12 h, higher = more signal
[14] = CREB reporter modulators without forskolin, primary screen, cell-based, PC12, CRE-LacZ reporter, unstimulated (AID 1145); conditions: no forskolin, luminescence, 4.5 h, higher = more signal, called active from +8 up or from −8 down
[15] = CREB reporter modulators under forskolin, primary screen, cell-based, PC12, CRE-LacZ reporter, forskolin-stimulated (AID 1146); conditions: luminescence, 4.5 h, higher = more signal, called active from +8 up or from −8 down;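 also: PC12 cells with 6xCRE LacZ reporter stimulated by forskolin 10 µM; beta-galactosidase reporter signal reflecting CREB driven transcription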
[16] = biological target: Streptavidin (Streptomyces avidinii) (UniProt P22629); test: streptavidin binders on small-molecule microarray, primary screen, artefact control for SMM compound annotation, biophysical, 635/667 nm fluorescence (AID 1147); conditions: streptavidin binding, higher = more signal;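 also: signal reflects streptavidin binding to arrayed compounds as a control protein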
[17] = small-molecule binders of probe aInhba, primary screen, biochemical, small-molecule microarray, 635/667 nm fluorescence (AID 1148); conditions: higher = more signal;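 also: score merges 667nm spot fluorescence with signal-to-noise for antibody binding to printed compounds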
[18] = biological target: Torsin-1A (Homo sapiens) (UniProt O14656); test: torsin A binders from cell lysate, primary screen, small-molecule microarray, wild-type, 635/667 nm (AID 1149); conditions: COS7 hTOR1A-WT lysate, 635 nm fluorescence, higher = more signal
[19] = biological target: Torsin-1A (Homo sapiens) (UniProt O14656); test: small-molecule binders of mutant TOR1A in lysate, primary screen, cell lysate, small-molecule microarray, COS7 lysate, 635/667 nm fluorescence (AID 1150); conditions: COS7 hTOR1A mutant lysate, 635 nm fluorescence, higher = more signal;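 also: score pools 667 nm emission and signal to noise measuring lysate protein binding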
[20] = tested on: Sonic hedgehog protein (Shh); test: small-molecule binders of Shh protein, primary screen, biochemical, small-molecule microarray, 635/667 nm fluorescence (AID 1151); conditions: small-molecule microarray binding, 635 nm fluorescence; higher = more signal;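 also: Shh protein binding to compounds spotted on small-molecule microarray slides; score combines spot fluorescence intensity with signal-to-noise across triplicate slides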

Sequence of Focal adhesion kinase 1 (Homo sapiens) (Q05397 whole entry, looked up): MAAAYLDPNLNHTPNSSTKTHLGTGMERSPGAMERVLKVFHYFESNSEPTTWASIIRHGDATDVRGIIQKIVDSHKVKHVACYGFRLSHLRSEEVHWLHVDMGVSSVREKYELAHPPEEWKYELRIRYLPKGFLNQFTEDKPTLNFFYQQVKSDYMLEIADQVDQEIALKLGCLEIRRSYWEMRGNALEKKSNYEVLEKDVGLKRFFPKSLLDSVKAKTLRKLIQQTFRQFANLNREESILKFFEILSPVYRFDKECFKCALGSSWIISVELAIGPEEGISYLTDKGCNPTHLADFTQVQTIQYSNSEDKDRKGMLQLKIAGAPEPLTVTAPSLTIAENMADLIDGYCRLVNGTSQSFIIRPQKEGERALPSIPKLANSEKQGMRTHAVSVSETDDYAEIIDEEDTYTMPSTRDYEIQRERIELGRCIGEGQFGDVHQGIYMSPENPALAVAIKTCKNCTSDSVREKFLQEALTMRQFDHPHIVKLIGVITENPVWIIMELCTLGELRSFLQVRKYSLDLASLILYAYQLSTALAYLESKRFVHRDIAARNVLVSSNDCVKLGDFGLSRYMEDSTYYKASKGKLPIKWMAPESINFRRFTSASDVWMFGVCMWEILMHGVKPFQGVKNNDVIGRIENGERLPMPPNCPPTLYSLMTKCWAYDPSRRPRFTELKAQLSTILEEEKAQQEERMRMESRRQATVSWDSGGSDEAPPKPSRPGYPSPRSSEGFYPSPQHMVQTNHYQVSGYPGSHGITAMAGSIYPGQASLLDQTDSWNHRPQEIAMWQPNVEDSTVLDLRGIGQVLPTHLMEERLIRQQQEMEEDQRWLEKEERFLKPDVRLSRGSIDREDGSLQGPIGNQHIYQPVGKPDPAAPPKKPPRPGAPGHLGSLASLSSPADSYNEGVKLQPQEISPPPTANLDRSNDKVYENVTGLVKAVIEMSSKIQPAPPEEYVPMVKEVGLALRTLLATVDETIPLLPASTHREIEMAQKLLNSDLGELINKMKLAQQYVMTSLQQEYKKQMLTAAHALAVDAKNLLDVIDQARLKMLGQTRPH
Sequence of Torsin-1A (Homo sapiens) (O14656 whole entry, looked up): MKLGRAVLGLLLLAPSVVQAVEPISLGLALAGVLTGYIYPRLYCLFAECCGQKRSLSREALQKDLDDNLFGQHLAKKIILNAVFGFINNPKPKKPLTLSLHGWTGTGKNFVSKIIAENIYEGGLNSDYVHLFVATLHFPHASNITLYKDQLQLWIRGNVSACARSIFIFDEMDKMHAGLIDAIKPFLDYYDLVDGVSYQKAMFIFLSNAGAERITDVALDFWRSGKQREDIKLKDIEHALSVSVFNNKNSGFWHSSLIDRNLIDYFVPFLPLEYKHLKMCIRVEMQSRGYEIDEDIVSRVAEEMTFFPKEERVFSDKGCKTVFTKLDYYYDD
Sequence of Fibroblast growth factor 2 (Homo sapiens) (P09038 whole entry, looked up): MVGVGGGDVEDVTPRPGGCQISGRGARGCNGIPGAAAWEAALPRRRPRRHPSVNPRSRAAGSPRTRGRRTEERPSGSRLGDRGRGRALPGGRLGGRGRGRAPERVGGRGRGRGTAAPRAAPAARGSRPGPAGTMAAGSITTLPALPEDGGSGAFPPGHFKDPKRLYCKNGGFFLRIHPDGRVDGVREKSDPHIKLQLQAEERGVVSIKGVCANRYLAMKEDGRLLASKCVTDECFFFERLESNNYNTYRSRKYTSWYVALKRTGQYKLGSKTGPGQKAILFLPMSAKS
Sequence of Streptavidin (Streptomyces avidinii) (P22629 whole entry, looked up): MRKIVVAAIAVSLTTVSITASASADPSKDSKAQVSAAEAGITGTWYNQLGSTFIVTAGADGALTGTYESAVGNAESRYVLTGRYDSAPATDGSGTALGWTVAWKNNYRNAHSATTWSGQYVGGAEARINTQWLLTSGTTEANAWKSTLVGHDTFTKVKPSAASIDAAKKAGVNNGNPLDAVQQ
Sequence of Follistatin (Homo sapiens) (P19883 whole entry, looked up): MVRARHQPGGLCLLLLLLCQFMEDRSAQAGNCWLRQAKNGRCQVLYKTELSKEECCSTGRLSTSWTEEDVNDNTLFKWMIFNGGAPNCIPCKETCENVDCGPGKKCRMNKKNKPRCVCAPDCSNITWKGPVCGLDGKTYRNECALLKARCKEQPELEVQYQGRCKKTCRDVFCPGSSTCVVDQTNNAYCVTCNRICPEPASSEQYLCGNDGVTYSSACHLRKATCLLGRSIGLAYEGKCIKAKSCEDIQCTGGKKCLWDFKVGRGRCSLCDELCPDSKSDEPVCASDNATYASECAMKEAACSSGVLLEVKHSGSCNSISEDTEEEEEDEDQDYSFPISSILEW
Sequence of Luciferin 4-monooxygenase (Photinus pyralis) (P08659 whole entry, looked up): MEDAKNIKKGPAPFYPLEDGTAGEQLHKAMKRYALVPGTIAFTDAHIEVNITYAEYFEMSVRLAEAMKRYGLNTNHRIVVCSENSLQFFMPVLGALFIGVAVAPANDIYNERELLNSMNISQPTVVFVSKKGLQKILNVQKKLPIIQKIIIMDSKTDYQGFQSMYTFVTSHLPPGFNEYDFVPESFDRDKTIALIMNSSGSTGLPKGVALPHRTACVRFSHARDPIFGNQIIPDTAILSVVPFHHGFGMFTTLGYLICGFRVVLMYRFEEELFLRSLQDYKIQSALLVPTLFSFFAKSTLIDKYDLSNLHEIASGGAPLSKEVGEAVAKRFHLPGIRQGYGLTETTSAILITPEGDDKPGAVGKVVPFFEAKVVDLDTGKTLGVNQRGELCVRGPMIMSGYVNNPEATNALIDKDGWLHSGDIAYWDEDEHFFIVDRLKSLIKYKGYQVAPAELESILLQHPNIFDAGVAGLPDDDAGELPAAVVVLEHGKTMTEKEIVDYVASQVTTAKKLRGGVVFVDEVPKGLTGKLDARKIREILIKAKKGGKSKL

Structure (SMILES) | composite z-score [1] | composite z-score [2] | composite z-score [3] | composite z-score [4] | composite z-score [5] | composite z-score [6] | z-score [7] | composite z-score [8] | composite z-score [9] | z-score [10] | composite z-score [11] | z-score [12] | z-score [13] | z-score [14] | z-score [15] | composite z-score [16] | composite z-score [17] | composite z-score [18] | composite z-score [19] | composite z-score [20]
O=C(CCCCCCC(=O)Nc1ccccc1)N/N=C/c1ccccc1 | 0.602 | -0.581 | -0.266 | -0.876 | -0.083 | 0.323 | -0.123 | -0.251 | -0.552 | -0.83 (inactive) | -0.343 | 0.0796 (inactive) | 0.99 (inactive) | 5.11 (inactive) | 0.0631 (inactive) | -0.184 | 0.0074 | 0.577 | 0.146 | 0.0351
Cc1ccc(S[C@]2(C(=O)NCCN3CCOCC3)CC(=O)N(Cc3ccccc3C(F)(F)F)[C@@H]2c2ccc(CO)cc2I)cc1 | 0.771 | -0.0269 | 0.167 | -1.16 | -0.562 | -0.907 | -0.695 | -0.87 | -0.194 | 0.622 (inactive) | 0.0381 | -0.984 (inactive) | -0.487 (inactive) | 0.299 (inactive) | 4.04 (inactive) | -1.49 | -0.157 | 0.174 | -0.38 | -0.245
C=CCNC(=O)[C@H]1[C@@H]2C(=O)O[C@@H](c3ccccc3)[C@@H](c3ccccc3)N2[C@@H](c2ccccc2OCCO)[C@]12C(=O)N(C(=O)OCCOC)c1ccc(C#CC3=CCCCC3)cc12 | 0.108 | 1.24 | 0.369 | 0.975 | 1.21 | 0.685 | -0.295 | 0.885 | 0.993 | -1.48 (inactive) | 0.356 | -4.73 (inactive) | 1.37 (inactive) | -0.333 (inactive) | 0.371 (inactive) | 1.08 | 0.423 | 1.02 | 0.798 | 0.826
C=C[C@@H](C)[C@H](OC(=O)Nc1ccc(SC)cc1)c1ccc(OCCO)cc1 | -0.0489 | -0.784 | 0.31 | -1.64 | 0.229 | -0.549 | -0.497 | 0.0878 | 0.782 | -4.77 (inactive) | -0.403 | -0.957 (inactive) | -1.37 (inactive) | 0.861 (inactive) | -0.97 (inactive) | -0.936 | -0.259 | -0.582 | 0.695 | 0.182
CC(C)(C)OC(=O)CC[C@]1(C(=O)N2CCOCC2)N=C(c2ccc(OCCCO)cc2)O[C@H]1c1ccccc1 | 1.9 | 0.645 | 0.407 | 0.886 | 0.825 | 0.858 | 2.23 | 0.398 | 0.298 | -1.99 (inactive) | 0.959 | -1.37 (inactive) | 0.838 (inactive) | -0.114 (inactive) | 1.06 (inactive) | 2.02 | -0.152 | -0.0284 | 0.618 | -0.733
